An excerpt weighted towards active compounds, which were near 1.8% of everything screened.
PME-1 primary = PME-1 (human) inhibition; Q9Y570; inhibition, % at 5.9 µM; AID 2130; recombinant PME-1, FP-Rh probe fluorescence polarization; actives 0.53% (n = 320,000);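 active means inhibition above the campaign mean of all compounds plus 3 SD, cut at about 26% in these data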;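 further: competitive labeling of PME-1 active site by serine hydrolase directed probe; inhibitors block probe labeling so polarization falls and inhibition rises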
LYPLA1 inh = blocks human lysophospholipase 1, a PME1 counter-screen. O75608. recombinant LYPLA1, FP-Rh probe fluorescence polarization. inhibition, % at 5.9 µM. actives 0.16% (n = 320,000). AID 2174;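 active means inhibition above the mean of all tested compounds plus 3 SD, set per campaign, cut at about 14% in these data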;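 further: inhibitors block serine hydrolase probe labeling of LYPLA1 so polarization falls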
PAD4 FP inh = inhibitors of human PAD4; actives 0.41% (n = 330,000); Q9UM07; AID 485272; recombinant PAD4, RCA probe fluorescence polarization; inhibition, % at 6.36 µM;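 active means percent inhibition above a cutoff equal to the mean of all tested compounds plus 3 SD, cut at about 15% in these data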
Target sequence (Q9UM07 whole entry, looked up): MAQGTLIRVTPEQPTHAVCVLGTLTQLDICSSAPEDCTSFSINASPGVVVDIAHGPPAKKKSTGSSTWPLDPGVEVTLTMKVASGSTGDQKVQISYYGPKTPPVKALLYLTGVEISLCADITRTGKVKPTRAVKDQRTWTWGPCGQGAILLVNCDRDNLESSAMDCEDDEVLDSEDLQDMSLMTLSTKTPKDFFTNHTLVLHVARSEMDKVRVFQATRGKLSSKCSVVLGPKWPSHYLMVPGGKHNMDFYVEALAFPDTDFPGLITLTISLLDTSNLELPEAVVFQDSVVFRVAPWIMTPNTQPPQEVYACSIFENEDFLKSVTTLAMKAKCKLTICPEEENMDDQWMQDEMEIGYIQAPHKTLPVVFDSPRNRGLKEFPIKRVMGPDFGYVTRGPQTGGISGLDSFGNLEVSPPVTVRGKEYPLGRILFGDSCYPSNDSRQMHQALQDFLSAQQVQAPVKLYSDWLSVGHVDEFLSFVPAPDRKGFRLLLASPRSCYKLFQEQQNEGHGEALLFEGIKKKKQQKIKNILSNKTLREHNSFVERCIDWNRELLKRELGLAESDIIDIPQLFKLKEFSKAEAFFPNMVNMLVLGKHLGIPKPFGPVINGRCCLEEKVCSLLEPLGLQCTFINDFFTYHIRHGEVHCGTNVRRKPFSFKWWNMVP
Fam108B counter = Fam108B inhibition, counter-screen for RBBP9 inhibitors. actives 0.33% (n = 300,000). recombinant Fam108B, FP-Rh probe fluorescence polarization. inhibition, % at 9.51 µM;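 active means inhibition above the screen mean inhibition plus 3 SD, computed separately per campaign, cut at about 18% in these data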;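 further: inhibitors lower polarization as less probe binds the enzyme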
LYPLA2 counter = counter-screen for PME1 inhibitors: inhibitors of human LYPLA2 | recombinant LYPLA2, FP-Rh probe fluorescence polarization | O95372 | AID 2177 | inhibition, % at 5.9 µM | actives 0.38% (n = 320,000);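 active means inhibition above the screen-wide mean plus 3 SD, limit set per campaign, cut at about 26% in these data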
GSTO1 inh = GSTO1 inhibition, counter-screen for RBBP9 inhibitors; P78417; recombinant GSTO1, activity-based probe fluorescence polarization; inhibition, % at 5.96 µM; actives 1.1% (n = 300,000);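 active means inhibition above the campaign mean inhibition plus 3 SD, cut at about 35% in these data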
LYPLA2 conf = counter-screen for PME1 inhibitors: confirmation of human LYPLA2 inhibitors; shares compounds with LYPLA2 counter; inhibition, % at 5.9 µM; AID 2232; actives 72% (n = 1,100); recombinant LYPLA2, FP-Rh probe fluorescence polarization;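 active means mean inhibition across replicates above the hit cutoff set in the primary screen, cut at about 26% in these data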;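 further: blocked labeling of the enzyme by serine hydrolase FP-Rh probe lowers polarization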
LYPLA2 gel ABPP = LYPLA2 (human) inhibition, late stage results; shares compounds with LYPLA2 counter; rhLYPLA2 in mouse brain proteome, gel ABPP FP-Rh; inhibition, % at 20 µM; actives 30% (n = 150);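 active means inhibition of LYPLA2 enzyme probe labeling above about 50%, limit read from the data; inactive means inhibition below that limit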;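 further: loss of FP-Rh probe labeling of the LYPLA2 gel band measured as band density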
Large screens that a line does not name were inactive (follow-up assays come after a bar, where shown).

CC(=O)c1ccc(N2CCN(C(=O)c3cc4c(s3)CCCC4)CC2)cc1	LYPLA2 counter 44 | LYPLA2 conf 54 | LYPLA2 gel ABPP inactive
CCOC(=O)c1sc(/N=C/N(C)C)nc1C	LYPLA2 counter 32 | LYPLA2 conf inactive
O=C(Nc1ccncc1)c1cccc(S(=O)(=O)N2CCN(c3ccc(F)cc3)CC2)c1	LYPLA2 counter 40 | LYPLA2 conf inactive
O=C1CCC/C(=N/NC(=O)c2ccc(CN3c4cccc5cccc(c45)S3(=O)=O)cc2)C1	LYPLA2 counter 57 | LYPLA2 conf 67
COc1cccc(CN(C)C(=O)c2ccc(COc3ccc(Cl)cc3)cc2)c1OC	none
COc1ccc(N2CCN(C(=O)CCNS(=O)(=O)c3cc(Br)cnc3N)CC2)cc1	LYPLA2 counter 32 | LYPLA2 conf inactive
O=[N+]([O-])c1ccc(Sc2cccc3cccnc23)cc1	LYPLA2 counter 28 | LYPLA2 conf inactive
Cc1ccccc1N=Nc1c(C)[nH]n(C(N)=S)c1=O	none
O=C(Cc1ccc(S(=O)(=O)N2CCOCC2)s1)N1CCN(c2cccc(C(F)(F)F)c2)CC1	LYPLA2 counter 40 | LYPLA2 conf 48
COc1ccc(CNS(=O)(=O)c2ccc(F)c(C(=O)Nc3ccccc3OC)c2)cc1	none
COc1ccc(N2CCN(C(=O)c3cc4c(s3)CCCCC4)CC2)cc1	LYPLA2 counter 62 (no result: Fam108B counter, GSTO1 inh) | LYPLA2 conf 62 | LYPLA2 gel ABPP inactive
Cc1nc2ccccc2n(CC(=O)Nc2cc(Cl)cc(Cl)c2)c1=O	LYPLA2 counter 32 | LYPLA2 conf 42
Cc1ccccc1Sc1ccc([N+](=O)[O-])cn1	LYPLA2 counter 34 | LYPLA2 conf 31
CS(=O)(=O)c1ccccc1C(=O)N(CCC1=CCCCC1)c1c(N)n(Cc2ccccc2)c(=O)[nH]c1=O	none
CCOc1cccc(Nc2ccc([N+](=O)[O-])cn2)c1	LYPLA2 counter 28.2 | LYPLA2 conf inactive
COCO/C=C(\NC(C)=O)c1ccccc1	none (no result: Fam108B counter, GSTO1 inh)
COc1ccc(C(=O)OCC(=O)c2c(N)n(C)c(=O)n(C)c2=O)cc1OC	none
NC(=O)CC(NC(=O)c1ccc(Br)cc1)c1ccc(N2CCN(c3ccccc3)CC2)c([N+](=O)[O-])c1 (centres undefined)	LYPLA2 counter 26 | LYPLA2 conf 28
COCC(C)N1CC(O)=C(c2nc(-c3ccc(Cl)cc3)cs2)C1=N (centres undefined)	none
CC(=O)Nc1ccc(Sc2ccccc2C(=O)Nc2ccc(F)cc2)cn1	none
COc1ccc(N/C=C(\C#N)c2ccc(OCCCF)cc2)cc1	LYPLA2 counter 73 | LYPLA2 conf 61 | LYPLA2 gel ABPP inactive
COC(=O)c1ccc(NC(=O)C(=O)N2CCN(C(=S)Nc3ccc(OC)cc3)CC2)cc1	LYPLA2 counter 42.1 | LYPLA2 conf 57.8
COC(=O)c1ccc(NC(=O)C(=O)N2CCN(C(=S)Nc3ccc(C)cc3)CC2)cc1	LYPLA2 counter 48.0 | LYPLA2 conf 54.5
O=C(NN=C1CCN(Cc2ccccc2)CC1)c1ccccc1O	none
O=C(Nc1ccnn1C1CCN(Cc2ccn[nH]2)CC1)c1ccccc1	none
Cc1ccc(N/C=C(\C#N)c2ccc(OCCCF)cc2)cc1	LYPLA2 counter 65 | LYPLA2 conf 75 | LYPLA2 gel ABPP 52
CCCCCCC1CC(CC(=O)Nc2ccc([N+](=O)[O-])cc2)C(=O)O1 (centres undefined)	LYPLA2 counter 34 | LYPLA2 conf 28
COc1ccc(C(=O)NC2CC2)cc1OC1CCN(Cc2cc(C)cc(C)c2)CC1	none
CCOC(=O)c1ccc(NC(=O)CC2S/C(=N/N=C3/NC(=O)CS3)NC2=O)cc1 (centres undefined)	LYPLA2 counter 32 | LYPLA2 conf inactive
Cc1ccc2nc(C)cc(C(=O)N/N=C/c3ccncc3)c2c1	none
COc1ccccc1C(=O)COC(=O)c1ccc(-n2cnnn2)cc1	LYPLA2 counter 31.7 | LYPLA2 conf inactive
Cc1nc2ccccc2nc1OCC(=O)Nc1ccc2ccccc2c1	LYPLA2 counter 33 | LYPLA2 conf inactive
Cc1ccccc1NC(=O)c1nn(C)c2c1CS(=O)(=O)c1ccccc1-2	LYPLA2 counter 40 | LYPLA2 conf 46
CCc1ccc(C(=O)N2CCC(c3nc4ccccc4s3)CC2)cc1	LYPLA2 counter 49 | LYPLA2 conf 39
Cc1cc(NC(=O)CN2CCN(C/C=C/c3ccccc3)CC2)c([N+](=O)[O-])cc1C	none
CC1CC(C(=O)Nc2ccccc2)C(=O)O1 (centres undefined)	none
COc1ccccc1NC(=O)Cn1cnc2sc(C(=O)NCc3ccco3)c(C)c2c1=O	LYPLA2 counter 64 | LYPLA2 conf 57 | LYPLA2 gel ABPP inactive
CN(Cc1nc(-c2ccccn2)no1)S(=O)(=O)c1ccc(Cl)cc1	LYPLA2 counter 28 | LYPLA2 conf 26
COc1cccc(/C=N/NC(=O)c2ccc(-c3ccccc3)cc2)c1O	none
Cc1nn(C)cc1CN(C)C(=O)c1nn2c(c1Cl)NC(c1cccs1)CC2C(F)(F)F (centres undefined)	none
CCN(CC)C(=O)c1cn(CCC#N)nc1-c1ccc2ccccc2c1	none
COc1ccc(-c2cc(C(=O)Nc3c(C)nn(Cc4ccccc4)c3C)no2)cc1	none
O=C(CSCC(=O)Nc1ccccc1)N/N=C/c1c(O)ccc2ccccc12	none
COc1ccc(-c2noc3c2-c2nc(-c4ccc(C)cc4)sc2CC3)cc1	LYPLA2 counter 40 | LYPLA2 conf inactive
CCN(CC)CCCNC(=O)c1sc2ncn(CC(=O)Nc3ccc(C)c(Cl)c3)c(=O)c2c1C	LYPLA2 counter 38 | LYPLA2 conf 40
COc1ccccc1CN1CC(C(=O)NC2CCOCC2)CCC1=O (centres undefined)	none
CCCCCCCCOC(=O)CCc1c(C)[nH]c(=S)[nH]c1=O	LYPLA2 counter 39 | LYPLA2 conf 30
COc1ccc(S(=O)(=O)NCc2cccnc2)cc1C(=O)Nc1ccccc1	none
O=C(CCCN1C(=O)c2cccc3cccc(c23)C1=O)N1CCN(c2ccccc2)CC1	LYPLA2 counter 37 | LYPLA2 conf 40
C1CCc2nc3c(nc2C1)CCCC3	none
O=c1cc(-c2ccccc2)[nH]n1-c1nc2ccccc2[nH]1	none
O=C(/C=C/c1ccco1)N1CCN(C/C=C/c2ccccc2)CC1	LYPLA2 counter 27 | LYPLA2 conf inactive
